Screening results (PubChem)
Bim-Mcl-1: human Bim-Mcl-1 interaction inhibition. Bead-based flow cytometry, Bim peptide-Mcl-1 binding. AID 1009. 190,000 tested, 0.1% active. inhibition, % at 10 µM; in the data active = inhibition above about 40%;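 note: 0% = no compound tracer wells and 100% = peptide blocker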
Target sequence (Q07820 whole entry, looked up): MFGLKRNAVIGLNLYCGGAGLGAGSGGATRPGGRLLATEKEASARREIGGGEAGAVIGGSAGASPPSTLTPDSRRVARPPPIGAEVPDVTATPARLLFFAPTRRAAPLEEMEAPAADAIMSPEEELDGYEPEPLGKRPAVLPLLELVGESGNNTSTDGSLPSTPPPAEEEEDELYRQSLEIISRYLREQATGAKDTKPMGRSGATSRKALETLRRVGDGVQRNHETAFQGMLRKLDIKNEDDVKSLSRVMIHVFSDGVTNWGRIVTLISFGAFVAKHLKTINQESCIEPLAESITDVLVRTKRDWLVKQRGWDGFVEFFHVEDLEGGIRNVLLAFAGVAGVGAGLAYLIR
Bcl-xL primary: inhibitors of human Bcl-xL; Q07817; GST-Bcl-xL / FITC-Bim BH3 peptide fluorescence polarization; inhibition, % at 10.9 µM; 320,000 tested, 0.7% active;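 active = inhibition above the mean of all tested compounds plus 3 SD, cutoff set per campaign, cut at about 30% in these data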;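 note: 0% = DMSO wells and 100% = unlabeled Bim-BH3 peptide competitor; inhibitors lower millipolarization by displacing the labeled peptide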
Target sequence (Q07817 whole entry, looked up): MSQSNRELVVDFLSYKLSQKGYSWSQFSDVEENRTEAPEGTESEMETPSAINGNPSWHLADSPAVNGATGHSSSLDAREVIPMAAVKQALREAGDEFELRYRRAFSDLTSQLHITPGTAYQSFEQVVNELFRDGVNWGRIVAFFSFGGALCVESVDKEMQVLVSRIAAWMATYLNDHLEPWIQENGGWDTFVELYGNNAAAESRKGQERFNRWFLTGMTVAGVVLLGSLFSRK
MCL1-BIM inh: inhibitors of human MCL1 binding to BIM-BH3 peptide | Q07820 | AID 2057 | inhibition, % at 10.9 µM | 320,000 tested, 0.68% active | GST-MCL1 / FITC-Bim-BH3 fluorescence polarization;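 active = inhibition above the mean inhibition of all tested compounds plus 3 SD, set per campaign, cut at about 40% in these data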;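 note: 0% = DMSO wells and 100% = unlabeled Bim-BH3 peptide control; higher means more loss of mP so more displacement of Bim peptide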
Mcl1-Noxa inh: disrupts binding of human Mcl-1 to Noxa peptide; 220,000 tested, 1.5% active; AID 1022; TR-FRET Mcl-1/Noxa peptide binding, 2 h; inhibition, % at 21.7 µM; Q07820;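 active = compounds that cut the protein-peptide binding signal by more than 50% relative to plate controls in a single-dose test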;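 note: His-tagged Mcl-1 with rhodamine Noxa BH3 peptide and terbium anti-His antibody; 0% = Mcl-1 plus Noxa peptide wells and 100% = peptide-only wells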
Mcl1-Bid inh: Mcl-1/Bid interaction inhibition; Q07820; TR-FRET Mcl-1/Bid-Dy647 peptide binding, 1536-well; inhibition, % at 21.7 µM; 220,000 tested, 0.97% active; AID 1021;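 active = compounds that cut the binding signal by more than half at the single screening dose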;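 note: His-tagged Mcl-1 with europium anti-His antibody binding Bid BH3 peptide; 0% = Mcl-1 plus peptide wells and 100% = peptide-only wells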
GLD-1 TGE inh: GLD-1-TGE RNA interaction inhibition (C. elegans); 320,000 tested, 0.44% active; Q17339; purified GLD-1 + fluorescein TGE RNA, fluorescence polarization; inhibition, % at 5.96 µM;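 active = percent inhibition above a per-plate cutoff, the plate mean of test compounds plus 3 SD, cut at about 30% in these data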;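 note: 0% = DMSO wells with GLD-1 and probe and 100% = wells lacking GLD-1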
Bcl-xL conf: Bcl-xL (human) inhibition, MCL1 counter-screen confirmation | shares compounds with MCL1-BIM inh | GST-Bcl-xL / FITC-Bim BH3 peptide FP binding | inhibition, % at 10.9 µM | 1,700 tested, 54% active;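 active = inhibition above a cutoff equal to the mean inhibition of all tested compounds plus 3 SD, cut at about 30% in these data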;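 note: 0% = DMSO wells and 100% = unlabeled Bim BH3 control peptide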
MCL1 BIM confirm: confirmation of human MCL1 and BIM-BH3 interaction inhibitors; shares compounds with MCL1-BIM inh; GST-MCL1 / FITC-Bim-BH3 fluorescence polarization; 1,700 tested, 61% active; inhibition, % at 10.9 µM;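 active = inhibition above the average of all tested compounds plus 3 SD, cut at about 40% in these data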;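 note: 0% = DMSO wells and 100% = unlabeled Bim-BH3 control peptide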
* marks the source's active call; other numbers are inactive results; i = inactive; nt = no result given; + = active, no number. Hits are enriched below; roughly 2.3% of the tested compounds scored in any of these assays.

SMILES	Bim-Mcl-1	Bcl-xL primary	MCL1-BIM inh	Mcl1-Noxa inh	Mcl1-Bid inh	GLD-1 TGE inh	others
CCCOP(=O)(OCCC)C(NC(=O)c1ccccc1)=C(Cl)Cl	0.0	4.5	4.4	-8.1	90.8*	-0.8
O=C1/C(=C\c2cc3c(cc2Cl)OCO3)N2CCC1CC2	-4.0	2.9	3.3	23.4	3.8	3.6
CCN1C[C@]2(C)CC[C@H](O)[C@]34C1[C@H](C[C@H]23)[C@@]1(O)C[C@H](OC)[C@H]2C[C@@H]4[C@@H]1C2O (stereo not given in full)	nt	-1.8	-2.9	nt	nt	3.4
Cc1ccc2c(c1)=C/C(=C\c1c(O)[nH]c(=S)[nH]c1=O)C(=O)N=2	-2.0	15.0	1.9	56.7*	-20.5	7.3
CC1Oc2cc3c(-c4c(O)cc(O)c5c(O)c6c(cc45)OC(C)C(C)C6=O)c(O)cc(O)c3c(O)c2C(=O)C1C (stereo not given)	nt	14.3	20.8	103.1*	41.6	10.7
CN1CCN2c3ccc(N)cc3CC3(C(=O)NC(=O)NC3=O)C2C1 (stereo not given)	nt	nt	nt	35.2	96.9*	nt
CN1c2ccccc2Oc2ccccc21	-5.0	4.2	9.6	68.6*	-11.3	-6.4
Cn1c(O)c(C=Nc2ccc(F)cc2)c(=O)[nH]c1=O	nt	3.7	-0.2	nt	nt	1.3
O=C1NC(=O)C2(Cc3ccccc3N3CCCC32)C(=O)N1 (stereo not given)	0.0	36.6*	35.5	9.9	-3.9	19.4
CCOc1cc2c(cc1OCC)-n1cccc1C(c1ccc(OC(F)F)cc1)NC2 (stereo not given)	nt	-0.1	-2.0	nt	nt	4.0
Cc1cccc(N2C(=O)/C(=C/c3ccc(CN(CCC#N)S(C)(=O)=O)o3)C(=O)NC2=S)c1	2.0	8.2	12.9	52.6*	4.5	-0.5
Cc1ccc(-c2ccc(=O)n(CC(=O)N3CCC4(CC3)OCCO4)n2)cc1	-3.0	5.1	2.1	19.2	4.0	-1.6
Cc1ccc2c(c1)=NC(=O)/C(=C/c1c(O)[nH]c(=O)[nH]c1=O)C=2	nt	-1.0	-2.9	0.5	-116.0	3.1
COC(=O)C1=C(c2ccc(OC(F)(F)F)cc2)C[C@@H]2CC[C@H]1N2C(=O)N1CCCCC1	nt	4.2	5.4	nt	nt	0.6
CN1C(=O)N(C)C(=O)C2(Cc3cc(N)ccc3N3CCN(c4ccccc4F)CC32)C1=O (stereo not given)	4.0	20.4	18.2	56.7*	91.2*	13.2
CN1/C(=C\C=C\C2=[N+](C)c3ccc4ccccc4c3C2(C)C)C(C)(C)c2ccccc21	5.0	189.8*	+	i	-167.5	179.3*	Bcl-xL conf=165.6*;MCL1 BIM confirm=199.7*
c1cncc(C2Nc3cccc4cccc(c34)N2)c1	nt	19.3	26.2	79.1*	-97.2	6.7
COc1ccc(CN2C(=O)NC(=O)/C(=C/c3ccc([N+](=O)[O-])o3)C2=O)cc1	1.0	nt	nt	94.8*	34.5	nt
O=C1/C(=C\c2ccncc2)N2CCC1CC2	nt	-1.1	7.2	4.4	-19.9	1.0
Oc1ccc2c3c1O[C@H]1c4[nH]c5ccccc5c4C[C@@]4(O)[C@@H](C2)N(CC2CC2)CC[C@]314	nt	1.6	3.1	nt	nt	2.6
COC1=CC(=O)O[C@@H](/C=C/c2ccccc2)C1	nt	-0.6	11.1	nt	nt	-0.9
O=C1NC(=O)N(c2ccccc2)C(=O)/C1=C/C=C/c1ccco1	nt	14.2	-2.9	-3.8	-47.1	12.1
C#C[C@]1(O)CC[C@H]2[C@@H]3CCC4=Cc5nc6nc7ccccc7n6cc5C[C@]4(C)[C@H]3CC[C@@]21C	nt	51.2*	59.7*	nt	nt	15.9	Bcl-xL conf=21.3;MCL1 BIM confirm=24.9
O=C1/C(=C\c2ccc(Cl)c(Cl)c2)N2CCC1CC2	nt	-3.5	4.2	9.8	54.3*	0.4
NC1CCc2cc(O)c(O)cc2C1 (stereo not given)	nt	16.1	14.4	nt	nt	12.2
SMILES	Bim-Mcl-1	Bcl-xL primary	MCL1-BIM inh	Mcl1-Noxa inh	Mcl1-Bid inh	GLD-1 TGE inh	others
CCCC[C@@H](C)C[C@@H](C)C(=O)N(C)[C@@H](CC(C)C)C(=O)N[C@H](C(=O)N(C)[C@H](C(=O)N1C[C@@H](O)C[C@H]1C(=O)N1C(=O)C=C[C@@H]1C)C(C)C)C(C)OC(C)=O (stereo not given in full)	nt	nt	nt	nt	nt	3.0
O=C(O)CCC(=O)NCCC1=c2ccccc2=N/C1=C\c1c(O)n(Cc2ccc(F)cc2)c(=S)[nH]c1=O	nt	7.4	8.1	103.5*	100.2*	4.8
O=C1/C(=C/c2cc3c(cc2Cl)OCO3)N2CCC1CC2	-2.0	3.7	6.1	22.2	-13.9	54.5*
Cc1cccc(N2C(=O)NC(=O)/C(=C\C=C\c3ccco3)C2=O)c1	nt	1.6	-24.4	23.2	-33.0	6.0
Cc1cccc(N2C(=O)NC(=O)/C(=C/c3ccc([N+](=O)[O-])o3)C2=O)c1	-2.0	32.8*	47.5*	71.9*	28.1	-8.5
COc1ccc(P2(=O)Nc3ccccc3N2)cc1	3.0	61.7*	51.8*	42.0	-100.7	14.7
c1ccc2c(c1)CNc1ccccc1O2	0.0	5.0	8.0	2.2	-39.5	7.5
CNC(=O)OCc1n(C)cc[n+]1C	-4.0	-12.9	-21.2	-18.1	87.1*	12.2
COC(=O)C1=C(c2ccc(F)cc2OCc2ccccc2)C[C@@H]2CC[C@H]1N2C(=O)NCCCc1ccccc1	nt	0.4	0.7	nt	nt	3.9
Cc1ccc(N2C(=O)/C(=C/c3ccc(CN(CCC#N)S(C)(=O)=O)o3)C(=O)NC2=S)cc1C	1.0	14.1	28.5	65.9*	4.5	10.4
CN(C)c1ccc(/C=C/C=C2/C(=O)NC(=O)N(c3ccccc3)C2=O)cc1	1.0	nt	nt	58.2*	51.5*	nt
Oc1ccc2c3c1O[C@H]1c4[nH]c5ccccc5c4C[C@@]4(O)C(C2)N(CC2CC2)CC[C@]314	0.0	19.4	65.8*	17.3	12.6	0.5
CN1CC=C(/C=C/c2ccc(-c3ccccc3)cc2)CC1	nt	8.7	6.0	nt	nt	-5.8
O=C(N/N=C/c1c(O)n(Cc2ccc(F)cc2)c(=O)[nH]c1=O)c1ccccc1	nt	5.5	32.9	-85.2	-52.0	-0.8
O=C1CCCC2=C1C(c1cccnc1)Nc1ccccc1N2 (stereo not given)	-3.0	1.5	3.9	-8.3	-22.6	9.2
COc1ccc(CCNC(=O)COC(=O)Cc2ccccc2)cc1	-7.0	-13.3	-27.3	7.2	78.0*	2.9
Cc1ccc(-c2nc(CS(=O)CC(=O)N3CCC4(CC3)OCCO4)c(C)o2)cc1 (stereo not given)	2.0	1.2	-2.5	-22.1	85.4*	11.4
CCOc1ccc(N2C(=O)/C(=C/c3ccc(C)o3)C(=O)NC2=S)cc1	nt	6.9	-10.0	nt	nt	-12.0
